# Source: ChEMBL document CHEMBL3988442, “University of Dundee, Small-Polar-MMV Screening Library” (2021)
# Hit rate of the full screen: of about 69,000 compounds, about 1,000 (1.4%) showed an effect of 50% or more. The list comes from a sample in which strong results are over-represented; it also holds similar structures and randomly drawn compounds.
# System: Leishmania donovani
# Test: Leishmania intramacrophage assay
# Type: functional, organism-based
# Parameters: scale not given: in the data most compounds retested in dose-response had high values
smiles,measurement,setting,value
CC(C)NC(=O)[C@@H]1C[C@@H](N)CN1C(=O)CCSCc1ccccc1,Percent Effect,"30.3 µM, […]",17.42%
CCC[C@H]1CN(CCS(C)(=O)=O)C[C@@H]1NC(=O)c1cc(CC)on1,Percent Effect,"30.3 µM, […]",-7.054%
CCS(=O)(=O)NCC1OCCc2cn(CCOC)nc21 (stereo not given),Percent Effect,"30.3 µM, […]",22.39%
CNc1nc(CNC(=O)Nc2cccc(COCCOC(C)C)c2)cs1,Percent Effect,"30.3 µM, […]",10.56%
Cc1cc(O)n2nc(C3CCN(C(=O)c4ccccn4)CC3)cc2n1,Percent Effect,"30.3 µM, […]",-30.04%
O=C(NCCCn1cncn1)N1CCCCCC1,Percent Effect,30 µM,20.62%
CCS(=O)(=O)NCCNC(=O)c1cc(Cl)c2c(c1)OCCCO2,Percent Effect,"30 µM, 30.03 µM",35.29%
COc1cccc2c1OCCCN(Cc1ncccc1C(=O)O)C2,Percent Effect,"30.3 µM, […]",-9.577%
CN(CCCOc1ccccc1)C(=O)CN1CCc2cncnc2C1,Percent Effect,"30 µM, 30.03 µM",6.848%
N[C@@H]1CC[C@@H](NC(=O)c2ccccc2OC(F)(F)C(F)F)C1,Percent Effect,"30.3 µM, […]",-30%
Cc1noc([C@]23COC[C@H]2CN(C(=O)COC2CCCC2)C3)n1,Percent Effect,"30.3 µM, […]",14.27%
Cc1noc([C@]23COC[C@H]2CN(C(=O)Cc2ccsc2)C3)n1,Percent Effect,"30.3 µM, […]",57.44%
CCOCC(=O)N1C[C@@H]2COC[C@]2(c2nc(C)no2)C1,Percent Effect,"30.3 µM, […]",46.85%
O=C(O)C(F)(F)F.c1cc(CN2CCC3(CCOCC3COCC3CC3)CC2)co1 (stereo not given),Percent Effect,"30.3 µM, […]",12%
Fc1cccc(N2CCCC3(CN(Cc4nccs4)CCO3)C2)c1.O=C(O)C(F)(F)F.O=C(O)C(F)(F)F (stereo not given),Percent Effect,"30.3 µM, […]",41.24%
Fc1cccc(N2CCCC3(C2)CN(c2ncccn2)CCO3)c1.O=C(O)C(F)(F)F.O=C(O)C(F)(F)F (stereo not given),Percent Effect,"30 µM, 30.03 µM",0.139%
c1ccc(C2=NOC3(CCN(Cc4c[nH]c5ccccc45)CC3)C2)cc1,Percent Effect,"30.3 µM, […]",96.36%
CC(C)C1=NOC2(CCN(Cc3c[nH]c4ccccc34)CC2)C1,Percent Effect,"30.3 µM, […]",1.888%
c1cncc(C2=NOC3(CCN(Cc4c[nH]c5ccccc45)CC3)C2)c1,Percent Effect,"30.3 µM, […]",11.25%
CN(C(=O)c1ccc(S(=O)(=O)NC(C)(C)C)cc1)C1(C#N)CCC1,Percent Effect,"30.3 µM, […]",6.383%
CN1CCN(Cc2nnc(C3CCN(CC4CC4)CC3)n2C)CC1,Percent Effect,"30 µM, 30.03 µM",36.3%
CN1CCC(c2nnc(CN3CCC(O)CC3)n2C)CC1,Percent Effect,"30 µM, 30.03 µM",13.07%
CC(C)=CCN1CCC(c2nnc(CN3CCN(C)CC3)n2C)CC1,Percent Effect,"30.3 µM, […]",50.84%
CCc1sc(-c2nnc(CNC(C)Cn3cccn3)o2)cc1C (stereo not given),Percent Effect,"30.3 µM, […]",-1.714%
O=C(c1cnc(Nc2ccccc2)nc1)N1CCC(O)(CO)CC1,Percent Effect,"30.3 µM, […]",-16.52%
c1cnn(CCNCc2cnc(N3CCCC3)nc2)c1,Percent Effect,"30.3 µM, […]",36.96%
CC(Cn1cccn1)NCc1cnc(N2CCCC2)nc1 (stereo not given),Percent Effect,"30.3 µM, […]",6.002%
c1ccc(Cn2cccn2)c(CNCc2cnc(N3CCCC3)nc2)c1,Percent Effect,"30.3 µM, […]",54.07%
O=C(O)C(F)(F)F.O=C(O)C(F)(F)F.c1coc(CN2CCCn3c(CN4CCOCC4)nnc3C2)c1,Percent Effect,"30.3 µM, […]",2.025%
O=c1ccc(-c2cccs2)nn1CN1CCN(c2ccccn2)CC1,Percent Effect,"30.3 µM, […]",5.805%
CSCc1cccc(S(=O)(=O)NCCO)c1,Percent Effect,"30.3 µM, […]",7.47%
CCNS(=O)(=O)c1cccc(CSC)c1,Percent Effect,"30.3 µM, […]",64.35%
CCN(CC)CCNS(=O)(=O)c1cccc(CSC)c1,Percent Effect,"30.3 µM, […]",-28.14%
O=C(NCc1ccccn1)NC1CCOc2ccccc21 (stereo not given),Percent Effect,"30 µM, 30.03 µM",24.88%
Cc1cc(CN(C)C(=O)c2ccc(F)cc2F)no1,Percent Effect,"30.3 µM, […]",-6.199%
Cc1ccc(CN2CCCC(c3cnccn3)C2)s1 (stereo not given),Percent Effect,"30.3 µM, […]",27.06%
Cc1ccc(CN2CCC(c3cnccn3)CC2)s1,Percent Effect,"30.3 µM, […]",12.08%
Cc1ccc(CN2CCOC(c3cnccn3)C2)s1 (stereo not given),Percent Effect,"30.3 µM, […]",57.91%
COc1ccc(CNC(C)c2ccc(Cl)cc2)c(OC)c1OC (stereo not given),Percent Effect,"30.3 µM, […]",11.12%
COc1ccc(CNC(C)c2cccc(Cl)c2)c(OC)c1OC (stereo not given),Percent Effect,"30 µM, 30.03 µM",25.49%
COc1ccc(CNC(C)c2ccc(Cl)c(Cl)c2)c(OC)c1OC (stereo not given),Percent Effect,"30.3 µM, […]",55.53%
Cc1sc2nc(C(F)(F)F)nc(N3CCN(C)CC3)c2c1C,Percent Effect,"30.3 µM, […]",9.999%
Cc1sc2nc(CCN)nc(N3CC(N4CCCCC4)C3)c2c1C,Percent Effect,"30.3 µM, […]",85.94%
Cc1sc2nc(CCN)nc(N3CCS(=O)(=O)CC3)c2c1C,Percent Effect,"30.3 µM, […]",0.7518%
Cc1sc2nc(CCN)nc(N3CCC(N4CCCC4)CC3)c2c1C,Percent Effect,"30.3 µM, […]",27.1%
Cc1sc2nc(CCN)nc(N3CCN(S(C)(=O)=O)CC3)c2c1C,Percent Effect,"30.3 µM, […]",-0.9568%
CCOC(=O)N1CCN(c2nc(CCN)nc3sc(C)c(C)c23)CC1,Percent Effect,"30.3 µM, […]",81.77%
Cc1ccc(NC(=O)N2CCOC(C)(c3cnn(C)c3)C2)c(C)c1 (stereo not given),Percent Effect,"30.3 µM, […]",12.13%
Cc1nn(C)c(C)c1S(=O)(=O)N(C)Cc1nn(C)c(Cl)c1Cl,Percent Effect,"30.3 µM, […]",1.519%
Cc1cn2c(n1)CCC(NC(=O)c1oc(Br)cc1C)C2 (stereo not given),Percent Effect,30 µM,33.37%
N#Cc1ccc(N2CC3(CCN(c4nccs4)C3)C2)nc1.O=CO.O=CO,Percent Effect,"30.3 µM, […]",9.16%
O=C1CC2(CCCC2)CN1CCOc1ccc(F)cc1,Percent Effect,"30.3 µM, […]",12.36%
CCN1CC2(CCN(CCOc3ccc(F)cc3)CC2)CC1=O,Percent Effect,"30.3 µM, […]",52.2%
CCN1CC2(CCC1=O)CCN(CCOc1ccc(F)cc1)CC2,Percent Effect,"30.3 µM, […]",19.57%
Cn1cc(C(=O)OC2CN(c3nc4c(C(F)(F)F)cccc4s3)C2)nn1,Percent Effect,"30.3 µM, […]",15.05%
Cc1ccc(C(=O)NCC(O)CN2CCCC2=O)cc1Cl (stereo not given),Percent Effect,"30.3 µM, […]",-2.277%
O=C(NCCc1c[nH]cn1)C1CCCN(C2CCOCC2)C1 (stereo not given),Percent Effect,"30.3 µM, […]",-4.763%
Cn1c(CCNC(=O)C2CCCN(C3CCOCC3)C2)n[nH]c1=O (stereo not given),Percent Effect,"30.3 µM, […]",60.82%
Cc1csc(CCNC(=O)C2CCCN(C3CCOCC3)C2)n1 (stereo not given),Percent Effect,"30.3 µM, […]",-3.021%
CC(C)c1nc(CN(C)C(=O)C2CC(=O)N(Cc3ccncc3)C2)cs1 (stereo not given),Percent Effect,"30.3 µM, […]",1.333%
Cn1ccnc1CN1CCC2(CC1)CC(NC(=O)c1ccccn1)CO2.O=C(O)C(F)(F)F (stereo not given),Percent Effect,"30 µM, 30.03 µM",2.919%
O=C(NC1COC2(CCN(Cc3ccccn3)CC2)C1)c1ccccn1.O=C(O)C(F)(F)F (stereo not given),Percent Effect,"30 µM, 30.03 µM",99.23%
Cc1nc(C(=O)N(C)C)nn1-c1ccccc1C(C)C,Percent Effect,"30.3 µM, […]",17.02%
CCN1CC2(CC1=O)CN(Cc1cnn(C)c1)CCN(C(C)=O)C2.O=C(O)C(F)(F)F (stereo not given),Percent Effect,"30 µM, 30.03 µM",8.348%
O=C(NCCc1ccccc1)C1CCC(Cn2cnnn2)CC1 (stereo not given),Percent Effect,"30 µM, 30.03 µM",4.824%
CCC(=O)N1CCN(S(=O)(=O)c2cccc(F)c2)[C@H]2CS(=O)(=O)C[C@H]21,Percent Effect,"30.3 µM, […]",19.41%
COCC(=O)N1CCN(S(=O)(=O)c2ccccc2)[C@H]2CS(=O)(=O)C[C@H]21,Percent Effect,"30.3 µM, […]",50.92%
COCC(=O)N1CCN(S(=O)(=O)c2cccs2)[C@H]2CS(=O)(=O)C[C@H]21,Percent Effect,"30.3 µM, […]",-6.326%
CS(=O)(=O)CC(=O)N1C[C@@H]2COC[C@]2(c2nnc(C3CC3)o2)C1,Percent Effect,"30 µM, 30.03 µM",6.501%
COc1cccc2c1ccn2CCC(=O)Nc1c2c(nn1C)CSC2,Percent Effect,"30.3 µM, […]",-9.12%
CCN(CC)C(=O)CS(=O)(=O)c1cc(OC)c(OC)cc1C,Percent Effect,"30.3 µM, […]",-79.93%
N#Cc1c(F)cccc1N1CCCC(C(=O)Nc2nncs2)C1 (stereo not given),Percent Effect,"30.3 µM, […]",39.68%
N#Cc1c(F)cccc1N1CCN(C(=O)Nc2nncs2)CC1,Percent Effect,"30.3 µM, […]",50.08%
N#Cc1c(F)cccc1N1CCC(C(=O)Nc2nccs2)CC1,Percent Effect,"30.3 µM, […]",8.432%
COCCN(Cc1ccccc1)Cc1nc(-c2ccsc2)no1,Percent Effect,"30.3 µM, […]",22.89%
Cc1cc(C2CCC2)nc(NCC(C)(C)N2CCOCC2)n1,Percent Effect,"30.3 µM, […]",23.38%
CCN1CCN(C(C)(C)CNc2nc(C)cc(C3CCC3)n2)CC1,Percent Effect,"30.3 µM, […]",54.39%
Cc1cc(C2CCC2)nc(NCC(C)(C)N2CCCC2)n1,Percent Effect,"30.3 µM, […]",9.291%
CCc1nc(C)c([C@H]2CN(C)C[C@@H]2C(=O)NCCc2cnccn2)[nH]1,Percent Effect,"30 µM, 30.03 µM",23.64%
CCNC(=O)NC(=O)CN1CCOC(c2ccccc2Cl)C1 (stereo not given),Percent Effect,"30.3 µM, […]",7.788%
CN(C)CCNc1cc(-c2ncccn2)c2cc[nH]c2n1,Percent Effect,"30.3 µM, […]",4.01%
N#Cc1c(N)nc2c(c1C1CCOC1)CCc1cc(O)ccc1-2 (stereo not given),Percent Effect,"30.3 µM, […]",-89.94%
COc1ccc2c(c1)Cc1c-2nc(N)c(C#N)c1C1CCOC1 (stereo not given),Percent Effect,"30.3 µM, […]",63.86%
COc1ccc2c(c1OC)Cc1c-2nc(N)c(C#N)c1C1CCOC1 (stereo not given),Percent Effect,"30.3 µM, […]",11.41%
Cc1nn(C)c(N(C)C)c1CNCc1cccc(OCCN(C)C)c1,Percent Effect,"30 µM, 30.03 µM",-13.13%
COc1cccc(CN(C)C(=O)CN2CC(n3nc(C)cc3C)C2)c1,Percent Effect,"30 µM, 30.03 µM",4.207%
Cc1cc(C)n(C2CN(CC(=O)N(C)Cc3ccco3)C2)n1,Percent Effect,"30.3 µM, […]",-0.4731%
COc1ccccc1CN(C)C(=O)CN1CC(n2nc(C)cc2C)C1,Percent Effect,"30.3 µM, […]",72.41%
CC(=O)N1CCC(N2CC[C@H](c3nc4cc(C)ccc4o3)C2)CC1,Percent Effect,"30.3 µM, […]",22.67%
CCn1nc(C)c2ncnc(NCC(=O)N3CCOCC3)c21,Percent Effect,"30 µM, 30.03 µM",13.04%
CCN(CC)C(=O)Cn1ccc2cc(NC(=O)NC3CC3)ccc21,Percent Effect,30 µM,18.91%
O=C(O)C(F)(F)F.O=C1CC[C@H]2[C@H](CCN2c2ncc(F)cn2)N1c1ccccc1,Percent Effect,"30.3 µM, […]",36.83%
Cc1ccoc1C(=O)N1CC[C@H]2[C@@H]1CCC(=O)N2c1cccnc1.O=C(O)C(F)(F)F,Percent Effect,"30.3 µM, […]",3.255%
O=C(c1cccs1)N1CC[C@H]2[C@@H]1CCC(=O)N2c1cccnc1,Percent Effect,"30.3 µM, […]",-14.6%
O=C(O)C(F)(F)F.O=C1CC[C@H]2[C@H](CCN2c2ncccn2)N1c1ccccc1,Percent Effect,"30.3 µM, […]",50.79%
Cc1cnc(N2CC[C@H]3[C@@H]2CCC(=O)N3c2ccccc2)nc1.O=C(O)C(F)(F)F,Percent Effect,"30.3 µM, […]",39.44%
O=C(c1cnccn1)N1CC[C@H]2[C@@H]1CCC(=O)N2c1cccnc1,Percent Effect,"30.3 µM, […]",69.01%
Cc1ccc(C(=O)N2CC[C@H]3[C@@H]2CCC(=O)N3c2cccnc2)o1.O=C(O)C(F)(F)F,Percent Effect,"30.3 µM, […]",56.88%
O=C(c1cscn1)N1CC[C@H]2[C@@H]1CCC(=O)N2c1ccccc1,Percent Effect,"30.3 µM, […]",4.628%
Cc1cnc(C(=O)N2CC[C@H]3[C@@H]2CCC(=O)N3c2cccnc2)cn1.O=C(O)C(F)(F)F,Percent Effect,"30.3 µM, […]",26.72%
